High-throughput results as filed in PubChem BioAssay.
DT40 TDP1 no CPT: qHTS for Inhibitors of human tyrosyl-DNA phosphodiesterase 1 (TDP1): qHTS in cells in absence of CPT; AID 686978, 2013; Potency, µM (top dose mostly 46.2 µM), usual class: inhibitors; DT40 Tdp1-/- hTDP1 cells, no CPT, ATP luminescence, 48 h; 420,000 tested, 15% active; note: nearly all actives have a fitted effect of over 55% in size
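Seeded 400 DT40-hTDP1 cells/well (vehicle DMSO, no 20 nM CPT); pinned compounds; ≥48 hr at 37 °C; CellTiter-Glo luminescence as viability measure.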
ALOX12 inh: ALOX12 (human) lipoxygenase inhibition. purified 12hLO, xylenol orange hydroperoxide absorbance. Potency, µM (series often up to 108 µM), hits mostly inhibitors. AID 1671190. P18054. 580,000 tested, 1.1% active
Target sequence (P18054 whole entry, looked up): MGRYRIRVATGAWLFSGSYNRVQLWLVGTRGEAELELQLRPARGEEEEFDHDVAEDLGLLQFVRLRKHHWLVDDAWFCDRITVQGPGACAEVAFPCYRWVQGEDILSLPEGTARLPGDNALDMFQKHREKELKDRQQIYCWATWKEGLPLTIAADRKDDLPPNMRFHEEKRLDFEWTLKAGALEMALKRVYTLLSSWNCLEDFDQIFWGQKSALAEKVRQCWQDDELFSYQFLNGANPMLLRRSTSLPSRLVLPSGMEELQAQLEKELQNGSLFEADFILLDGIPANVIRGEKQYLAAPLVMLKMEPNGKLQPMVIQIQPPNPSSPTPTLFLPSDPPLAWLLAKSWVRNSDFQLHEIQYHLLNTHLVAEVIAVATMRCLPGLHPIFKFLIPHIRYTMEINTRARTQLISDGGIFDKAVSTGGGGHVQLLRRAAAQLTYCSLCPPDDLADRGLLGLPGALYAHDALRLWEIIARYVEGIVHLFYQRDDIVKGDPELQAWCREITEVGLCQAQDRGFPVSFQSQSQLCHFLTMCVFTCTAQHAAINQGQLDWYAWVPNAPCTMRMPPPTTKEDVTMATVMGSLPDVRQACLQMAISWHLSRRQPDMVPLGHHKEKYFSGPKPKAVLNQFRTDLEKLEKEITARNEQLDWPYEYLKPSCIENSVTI
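Purified human 12hLO at 150 nM in 25 mM Hepes, 0.01% Triton X-100, pH 7.0, preincubated 15 min at room temperature with compound. Reaction started with 40 uM arachidonic acid, 30 min at room temperature. Hydroperoxide measured by Fe-xylenol orange, 573/405 nm absorbance ratio.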
IL-1B inflam inh: inhibitors of inflammasome signaling (IL-1 beta secretion); THP-1 LPS/ATP IL-1B secretion, AlphaLISA, 16 h; stronger effect = lower value; activity change, % at 57.5 µM; 360,000 tested, 4.7% active; in the data active = activity change below about -50%; inconclusive = mostly about -30% to -49%
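Secreted IL-1B measured by AlphaLISA bead assay after 16 h compound exposure of THP-1 cells; compounds (final up to 57.5 uM) added 1 h before LPS (250 ng/mL) and ATP (1.25 mM) stimulation; lower signal means less secretion.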
HT1080 IDH1KD tx: HT-1080 IDH1 knockdown cell toxicity (counter line) | Potency, µM (series often up to 46.1 µM), actives largely listed as cytotoxic | 360,000 tested, 2% active | HT-1080 IDH1 knockdown viability, ATP luminescence, 48 h | AID 686971
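Cytotoxicity counter-line: IDH1KD HT-1080, 48 h, CellTiter-Glo. Curves classed by r2, magnitude and activity.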
DT40 TDP1 CPT: growth inhibition of DT40 Tdp1-/-;hTDP1 cells with camptothecin (screen for TDP1 inhibitors). chicken DT40 Tdp1-/-;hTDP1 cells + 20 nM CPT, ATP luminescence, 48 h. AID 686979. Potency, µM (doses to about 46.2 µM), hits mostly inhibitors. 420,000 tested, 12% active; note: nearly all actives have a fitted effect of over 55% in size
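Chicken DT40 Tdp1-/- cells stably complemented with human TDP1 were seeded at 400 cells/well in medium containing 20 nM camptothecin, exposed to pin-transferred compounds, and grown at 37 °C for at least 48 hr. Viability was read as ATP luminescence.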
HT1080NT lethal: kills 2HG-producing HT-1080-NT fibrosarcoma cells; HT-1080-NT fibrosarcoma viability, CellTiter-Glo ATP luminescence, 48 h; Potency, µM (top dose mostly 46.1 µM), hits mostly cytotoxic; 360,000 tested, 1.6% active; AID 686970;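 note: NT is the 2HG producing partner of a matched IDH1 knockdown line; nearly all actives have a fitted effect of over 55% in size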
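Viability by CellTiter-Glo luminescence after 48 h compound exposure at 37C of HT-1080-NT cells (750/well, RPMI, 5% FBS). % activity scaled between DMSO wells and medium-only wells, then curve-fitted and categorized by curve class.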
A number is an active result; i = inactive; ? = inconclusive; nt = no result shown; ! = not active in a repeat. Shown is part of a subset that was picked to be rich in hits. Unless noted, calls come from the whole dose curve; as a rule, active = well fitted curve in the direction sought with a large enough effect; inconclusive = small, poorly fitted or top-dose-only effect, or another doubt; inactive = no such curve, though single readings can be large; an effect the other way counts as inactive or inconclusive.

SMILES | DT40 TDP1 no CPT | ALOX12 inh | IL-1B inflam inh | HT1080 IDH1KD tx | DT40 TDP1 CPT | HT1080NT lethal
CCOC(=O)N1CCN(C(=O)C2CCCN(c3ncnc4c3nc3n4CCCCC3)C2)CC1 (stereo unspecified) | ? | i | i | i | ? | i
Cc1ccc(OCCCCNC2CCCCC2)c(C)c1 | 11.6µM | ? | -62.7 | ? | 20.6µM | ?
CCCCNCc1ccc(-c2ccccc2F)o1 | nt | i | nt | nt | nt | nt
CCN(CCOc1ccccc1)C(=O)c1ccoc1C | nt | i | nt | nt | nt | nt
CCOC(=O)C1CCN(Cc2ccc(O)c3ncccc23)CC1 | 3.66µM | ? | i | i | 4.61µM | ?
CN1CCN(C(=O)CCN2C(=O)S/C(=C/c3ccc(Cl)cc3)C2=O)CC1 | 13µM | i | i | i | 13µM | i
O=c1oc2ccccc2c(NCC2CCCCC2)c1NS(=O)(=O)c1ccc(Cl)cc1 | nt | i | nt | nt | nt | nt
COc1cccc(Nc2ccc(-n3ccnc3)nn2)c1 | i | i | i | i | i | i
O=C(COc1ccc2ccc(=O)oc2c1)NC(=O)NC1CCCCC1 | nt | i | nt | nt | nt | nt
CCN(CC)S(=O)(=O)c1ccc(OCC(=O)NCc2ccco2)cc1 | i | i | i | i | ? | i
CCOC(=O)c1[nH]c(C)c(CCC(=O)N2CCC(C(=O)NCCN(C)C)CC2)c1C | nt | i | nt | nt | nt | nt
COc1ccccc1CNC(=O)Nc1nc(C(N)Cc2ccc(Cl)cc2)cs1 (stereo unspecified) | ? | i | i | 20.6µM | ? | 14.6µM
COc1cc(-c2cc(NC(C)=O)c3ncc(-c4ccccc4)n3c2)cc(OC)c1OC | ? | ? | -60 | ? | ? | ?
O=C(NC(=S)Nc1ccccc1N1CCOCC1)c1ccc(-c2cc(Cl)ccc2Cl)o1 | 23µM | ? | i | i | ? | i
O=C(CC1C(=O)OCCN1Cc1ccccc1)Nc1ccc(Cl)cc1Cl (stereo unspecified) | nt | i | nt | nt | nt | nt
N#C/C(=C\c1cccs1)C(=O)NCc1ccccc1 | 21µM | i | i | i | 12µM | i
O=C(NNC(=O)c1ccccc1Cl)c1cccs1 | i | i | i | i | i | i
Cc1ccc(CC(=O)Nc2c(C(=O)N3CCN(c4ccccc4F)CC3)oc3ccccc23)cc1 | 18µM | i | nt | nt | ? | nt
CCOc1ccc2nc(NC(=O)c3cnccn3)sc2c1 | 23µM | i | i | i | 23µM | i
COC(=O)c1c(-c2cc(OC)cc(OC)c2)sc2ccc(OC)cc12 | ? | i | i | i | ? | i
CC1=C[C@@H](CN(C)CCC#N)[C@H](C(C)C)C[C@H]1Cc1nnc(-c2ccccc2F)o1 | nt | i | nt | nt | nt | nt
COC(=O)[C@@]1(C)CC[C@]2(C)CC[C@]3(C)C(=CC(=O)C4[C@@]5(C)CCC(=O)C(C)(C)C5CC[C@]43C)[C@@H]2C1 (stereo partly specified) | nt | i | nt | nt | nt | nt
CC1(Oc2cccc(F)c2)CCN(Cc2ccc(-c3ccccc3)o2)C1 (stereo unspecified) | ? | ? | i | i | 23.1µM | i
Cc1ccc2[nH]cc(C(C(=O)O)N3CCN(c4ncc(Br)cn4)CC3)c2c1 (stereo unspecified) | nt | i | nt | nt | nt | nt
Cn1nc(C(=O)NNc2c(F)c(F)cc(F)c2F)c2ccccc2c1=O | 1.5µM | i | i | i | i | i
SMILES | DT40 TDP1 no CPT | ALOX12 inh | IL-1B inflam inh | HT1080 IDH1KD tx | DT40 TDP1 CPT | HT1080NT lethal
Cc1cccc(CNc2nc(-c3ccccc3CN(C)C)nc3ccccc23)c1 | 5.2µM | ? | nt | nt | 13µM | nt
CCCc1noc(-c2ccn3c(CNC(=O)c4c(F)cccc4F)nnc3c2)n1 | nt | i | nt | nt | nt | nt
CCCCNCCOCCOc1ccccc1-c1ccccc1 | 29.1µM | ? | ? | i | 23.1µM | i
CC(OC(=O)c1nn(C)c(=O)c2ccccc12)C(=O)Nc1ccc(S(=O)(=O)N2CCCCC2)cc1 (stereo unspecified) | nt | i | nt | nt | nt | nt
C=C(C)COc1ccc2c(C)c(CC(=O)N3C[C@H]4C[C@@H](C3)c3cccc(=O)n3C4)c(=O)oc2c1C | 18µM | i | i | i | 15µM | i
COc1cccc(/C=C(\C#N)c2ccccc2)c1OC(C)C | nt | i | nt | nt | nt | nt
COc1ccc2nc(C)c3c(c2c1)OC(C(C)(Cl)Br)C3 (stereo unspecified) | 18.4µM | ? | i | i | ? | i
COc1ccc(-c2nnc3ccc(SCc4ccco4)nn23)cc1 | nt | i | nt | nt | nt | nt
COc1cccc(NC(=S)/C(=C(\[O-])c2ccc(OC(F)F)cc2)[n+]2ccccc2)c1 | 14.6µM | i | i | i | 13µM | i
CCOc1cccc(CNC(=O)[C@H]2CCC[C@H]2NC(=O)c2cnc(C)cn2)c1 | nt | i | nt | nt | nt | nt
C[C@]12CC[C@@H]3c4ccc(OC(=O)c5ccccc5)cc4CC[C@H]3[C@@H]1CC[C@@H]2O | 13µM! | i | i | i | 15µM! | i
